In all, about 1,900 compounds went through this assay and about 250 (13%) were called active. Another 4% or so got no clear call; they are omitted.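 Rule for the calls: active = fitted curve reaches 40% rescue activity at or below the top valid dose, in every test run; inconclusive = test runs disagree, some active and some inactive; inactive = every run misses the threshold or moves the wrong way.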 Not all results are given here. Entries that show only a call come without a potency. Potency and affinity values are given separately.

The nature of the test: suppressors of statin myotoxicity in myotubes, dose response, cell-based, C2C12 myotubes, ATP luminescence, cherry pick (AID 624405).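 Note: myotubes are challenged with simvastatin at 10 µM to lower ATP.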 To be noted: C2C12 myotubes + simvastatin, 48 h, scaled: DMSO wells 0, geranylgeraniol wells 100; series mostly up to 19.5 µM.
Turning to `C[C@@H]1CN([C@@H](C)CO)C(=O)c2cc(NC(=O)Cc3cn(C)c4ccccc34)ccc2O[C@H]1CN(C)S(=O)(=O)c1cccs1`, the result was inactive.

On to `CC(C)(C)c1cc(C(F)(F)F)c(C#N)c(=O)[nH]1`, for which the outcome was inactive.

`C=CCn1c(COc2ccc(Cl)cc2)nnc1SCC(=O)c1c(N)n(C)c(=O)n(C)c1=O`: the result was inactive.

`COc1ccc(S(=O)(=O)Nc2ccc3c(c2)CC(=O)N([C@H](C)CO)C[C@@H](C)[C@@H](CN(C)Cc2ccc(C(F)(F)F)cc2)O3)cc1`: the outcome was inactive.

As to `CCOC(=O)C1CCN(C=Nc2cc(C)on2)CC1`, the outcome was inactive.

On to `COc1ccc(S(=O)(=O)Nc2ccc3c(c2)C(=O)N([C@@H](C)CO)C[C@H](C)[C@@H](CN(C)S(=O)(=O)c2ccc(F)cc2)OCCCC[C@H](C)O3)cc1`, for which the result was inactive.

As for `NC(=O)C1CCN(Cc2nc3cc(Cl)ccc3c(=O)[nH]2)CC1`, the result was inactive.

For the compound `C[C@@H]1CCCCO[C@@H](CN(C)C(=O)Nc2cccc3ccccc23)[C@H](C)CN([C@@H](C)CO)C(=O)c2cc(NS(=O)(=O)c3ccc(Cl)cc3)ccc2O1`, the outcome was inactive.

As to `CCC/C(=C1/c2ccccc2C(=O)N1c1ccccc1)c1ccc2c(c1)OCCO2`, the outcome was inactive.

Regarding `C[C@H](CO)N1C[C@H](C)[C@@H](CN(C)Cc2ccccc2F)Oc2ncc(C3=CCCCC3)cc2C1=O`, the outcome was inactive.

With `C[C@@H]1CN([C@H](C)CO)C(=O)Cc2cc(NC(=O)Cc3cn(C)c4ccccc34)ccc2O[C@H]1CN(C)Cc1ccc(-c2ccccc2)cc1`, the outcome was inactive.

As to `COc1ccccc1CNc1ncnc2c1nnn2Cc1ccccc1`, the outcome was inactive.

Regarding `COc1ccc(CNc2ncnc3cc(OC)c(OC)cc23)cc1`, the result was inactive.

With `CC(c1ccco1)N(C(=O)Nc1ccc(Cl)cc1)c1ccccn1` (stereo not drawn), the outcome was inactive.

As to `COc1ccc(-n2nnnc2SCC(=O)N2CCCc3ccccc32)cc1OC`, the outcome was inactive.

On to `COc1ccccc1-c1nnc(SCC(=O)N2CC(C)CC(C)C2)o1` (stereo not drawn), for which the result was inactive.

For `CNC[C@@H]1Oc2ccc(NC(=O)Nc3ccc(C(F)(F)F)cc3)cc2CC(=O)N([C@@H](C)CO)C[C@@H]1C`, the outcome was inactive.

In the case of `CCOc1cc(CNCc2ccncc2)cc(Br)c1OCc1ccccc1F`, the result was inactive.

On to `COc1ccc2c(c1)c(C(=O)OCCN(C)C)c(C)n2C`, for which the result was inactive.

As to `O=C(COc1ccccc1)Nc1ccc(S(=O)(=O)N2CCCC2)cc1`, the outcome was inactive.

As for `Cc1c(C(=O)N2CCOCC2)oc2ccc(S(=O)(=O)N3CCCC3)cc12`, the result was inactive.

`C[C@H]1CCCCO[C@@H](CN(C)C(=O)Nc2cccc3ccccc23)[C@@H](C)CN([C@@H](C)CO)C(=O)c2cc(NS(=O)(=O)c3ccc(Cl)cc3)ccc2O1`: the outcome was inactive.

In the case of `C[C@@H]1CN([C@H](C)CO)C(=O)c2cc(C3=CCCCC3)cnc2O[C@@H]1CN(C)Cc1ccccc1F`, the outcome was inactive.

Turning to `Cc1noc(C)c1NC(=O)Nc1ccc2c(c1)C(=O)N([C@@H](C)CO)C[C@@H](C)[C@H](CN(C)S(=O)(=O)c1c(C)noc1C)OCCCC[C@@H](C)O2`, the result was inactive.

For the compound `Nc1nnnn1NCc1cccc(OCc2ccccc2)c1`, the result was inactive.

For `COc1cc(CCC(=O)OCc2nnc(-c3ccccc3)o2)cc(OC)c1OC`, the outcome was inactive.

`Cc1ccc(N2C(N)=NC(N)=NC2(C)C)c(C)c1`: the outcome was inactive.

Turning to `CCOC(=O)N1CCN(C(=O)c2ccc3c(=O)n(CCc4ccccc4)c(=O)[nH]c3c2)CC1`, the outcome was inactive.

In the case of `CN1C(=O)c2cc(NS(=O)(=O)c3ccc(Cl)cc3)ccc2OC[C@@H]2O[C@@H](CC(=O)N3CCc4ccccc4C3)CC[C@H]21`, the outcome was inactive.

`COc1cccc(C(=O)CN2C3=NCCCN3c3ccccc32)c1`: the outcome was inactive.

For `CCCCN1C(=O)NC(NC(C)=O)(C(F)(F)F)C1=O` (stereo not drawn), the result was inactive.

Take `Cc1cccc(N=c2oc3cc(O)ccc3cc2C(N)=O)c1`: the outcome was inactive.

For the compound `O=C(Cn1ncc2c3ccccc3n(Cc3cccc(Cl)c3)c2c1=O)NCC1CCCO1` (stereo not drawn), the result was inactive.

Turning to `O=c1c2ccccc2n(Cc2ccc(F)cc2)c(=O)n1C1CCCC1`, the outcome was inactive.

For the compound `N#Cc1cc(-c2ccccc2)nnc1Sc1ccc(Cl)cc1`, the result was inactive.

On to `COc1ccc(CN(Cc2cccn2C)C(=O)c2cc3cc(OC)ccc3[nH]2)cc1`, for which the outcome was inactive.

On to `Cn1c(-c2ccc(F)cc2)cnc1NCc1ccc(F)cc1`, for which the result was inactive.

On to `COc1cc(NC(=O)c2cccs2)c(C(=O)OCC(=O)NCc2ccco2)cc1OC`, for which the result was inactive.

For `Cc1ccc(CNC(=O)CNS(=O)(=O)c2cccc3nsnc23)cc1`, the outcome was inactive.

For the compound `COc1ccc(S(=O)(=O)Nc2ccc3c(c2)C(=O)N([C@H](C)CO)C[C@@H](C)[C@H](CN(C)S(=O)(=O)c2ccc(F)cc2)OCCCC[C@H](C)O3)cc1`, the result was inactive.

As for `CNC[C@@H]1Oc2ccc(NS(=O)(=O)c3c(C)noc3C)cc2C(=O)N([C@@H](C)CO)C[C@@H]1C`, the result was inactive.

Take `Cc1nc(CSc2ccc(Cl)cc2)cc(N2CC(C)OC(C)C2)n1` (stereo not drawn): the outcome was inactive.

Take `CC1CC(C)CN(CCCNC(=O)c2ccc3c(c2)NC(=O)C(N2CCCCC2)S3)C1` (stereo not drawn): the outcome was inactive.

`O=C(Nc1cc(Br)ccc1O)c1cc(-c2cccs2)on1`: the outcome was inactive.

For `O=C(Nc1cccc(C(F)(F)F)c1)c1cc(-c2cccs2)on1`, the outcome was inactive.

Take `CC(=O)c1cccc(NC(=O)c2cc(-c3cccs3)on2)c1`: the outcome was inactive.

As for `Cc1ccc(NC(=O)c2cc(-c3cccs3)on2)cc1`, the outcome was inactive.

With `CCN(CCCNC(=O)C1CCC(=O)N1C(C)C)c1cccc(C)c1` (stereo not drawn), the outcome was inactive.

Take `Cc1noc(C)c1S(=O)(=O)Nc1ccc2c(c1)C(=O)N([C@@H](C)CO)C[C@H](C)[C@H](CN(C)Cc1ccc3c(c1)OCO3)O2`: the result was inactive.

`O=C(Nc1ccccc1)Oc1cccc2cccnc12`: the outcome was inactive.

Take `COc1ccc(S(=O)(=O)Nc2ccccc2C(=O)NC(C)(C)C)cc1OC`: the result was inactive.

For the compound `COc1ccccc1NS(=O)(=O)c1cccc(NC(=O)c2ccc3ccccc3n2)c1`, the outcome was inactive.

With `C#CCOC(=O)c1ccccc1C(=O)N(CC)CC`, the outcome was inactive.

As to `O=C(CCN1CCc2ccccc21)c1ccc2c(c1)OCCO2`, the outcome was inactive.

With `COc1ccc(C2CC(=O)Oc3c(C(CCN4CCCCC4)c4ccc(N(C)C)cc4)c(OC)cc(OC)c32)cc1` (stereo not drawn), the outcome was inactive.

Regarding `O=C(Nc1cnn(Cc2ccccc2)c1)c1cc2nc(-c3ccco3)cc(C(F)(F)F)n2n1`, the outcome was inactive.

With `COc1ccc(S(=O)(=O)Nc2cccc3c2O[C@H](CN(C)CC2CCCCC2)[C@H](C)CN([C@H](C)CO)C3=O)cc1`, the outcome was inactive.

With `Cc1cc(NC(=O)COC(=O)C2CCN(S(=O)(=O)c3c(Cl)cccc3Cl)CC2)no1`, the outcome was inactive.

On to `N#Cc1ccc(-c2nnnn2-c2ccc3c(c2)OCO3)cc1`, for which the outcome was inactive.

`COC(=O)c1ccccc1NC(=O)c1ccccc1OC`: the result was inactive.

On to `COc1ccccc1N(CC(=O)Nc1ccc2c(c1)OCCO2)S(C)(=O)=O`, for which the outcome was inactive.

Consider `Cc1noc(C)c1S(=O)(=O)N1CCC(C(=O)N2CCN(c3ccccc3Cl)CC2)CC1`, for which the outcome was inactive.

Regarding `C[C@@H]1CCCCO[C@H](CN(C)CC2CCCCC2)[C@@H](C)CN([C@H](C)CO)C(=O)c2cc(NC(=O)CCCN(C)C)ccc2O1`, the outcome was inactive.

With `C[C@@H]1CN([C@@H](C)CO)C(=O)c2cc(C3=CCCCC3)cnc2O[C@@H]1CN(C)C(=O)C1CCOCC1`, the outcome was inactive.

In the case of `O=C(COC(=O)CNC(=O)c1ccc(Br)o1)Nc1ccc2c(c1)OCCO2`, the result was inactive.

For `COc1ccc(C(=O)N2CCc3cc(OC)c(OC)cc3C2)cc1OC`, the outcome was inactive.

For `COc1ccc(C(=O)N2CCN(C(=O)c3cc(OC)c(OC)c(OC)c3)CC2)cc1`, the outcome was inactive.

`N#Cc1cc2c(nc1SCC(=O)N1CCCCC1)CCCCC2`: the result was inactive.

Take `CC(C)(C)C(=O)Nc1ccccc1N1CCN(C(=O)c2ccc(Cl)cc2)CC1`: the result was inactive.

Turning to `C[C@@H]1CN([C@@H](C)CO)C(=O)Cc2cc(NC(=O)C3CCCCC3)ccc2O[C@H]1CN(C)Cc1ccc(-c2ccccc2)cc1`, the outcome was inactive.

`C[C@H](CO)N1C[C@H](C)[C@@H](CN(C)Cc2ccc(Cl)c(Cl)c2)Oc2ccc(NC(=O)c3ccncc3)cc2CC1=O`: the result was inactive.

Consider `C[C@@H]1CN([C@H](C)CO)C(=O)c2cc(NC(=O)C3CCCCC3)ccc2O[C@H]1CN(C)Cc1ccc(Cl)c(Cl)c1`, for which the outcome was inactive.

Turning to `C[C@@H]1CN([C@H](C)CO)C(=O)Cc2cc(NC(=O)Nc3ccc(F)cc3)ccc2O[C@H]1CN(C)Cc1ccc(Cl)c(Cl)c1`, the result was inactive.

`C[C@H](CO)N1C[C@H](C)[C@@H](CN(C)Cc2ccc(Cl)c(Cl)c2)Oc2ccc(NC(=O)NC3CCCCC3)cc2CC1=O`: the result was inactive.

`C[C@@H]1CN([C@@H](C)CO)C(=O)c2cc(NC(=O)C3CCCCC3)ccc2O[C@@H]1CN(C)Cc1ccc(Cl)c(Cl)c1`: the result was inactive.

On to `C[C@H]1CN([C@@H](C)CO)C(=O)Cc2cc(NC(=O)Cc3cn(C)c4ccccc34)ccc2O[C@@H]1CN(C)Cc1ccc(Cl)c(Cl)c1`, for which the result was inactive.

Consider `C[C@@H]1CN([C@H](C)CO)C(=O)Cc2cc(NC(=O)Cc3cn(C)c4ccccc34)ccc2O[C@@H]1CN(C)Cc1ccc(Cl)c(Cl)c1`, for which the outcome was inactive.

On to `COc1ccc(S(=O)(=O)Nc2ccc3c(c2)C(=O)N([C@@H](C)CO)C[C@H](C)[C@@H](CN(C)S(=O)(=O)c2ccc(F)cc2)OCCCC[C@@H](C)O3)cc1`, for which the result was inactive.

Consider `C[C@@H]1CCCCO[C@H](CN(C)C(=O)Nc2cccc3ccccc23)[C@H](C)CN([C@@H](C)CO)C(=O)c2cc(NC(=O)Nc3ccc4c(c3)OCO4)ccc2O1`, for which the result was inactive.

With `COc1cccc(S(=O)(=O)N(C)C[C@@H]2Oc3ncc(C#CCC(C)C)cc3C(=O)N([C@@H](C)CO)C[C@H]2C)c1`, the result was inactive.

Consider `CC(=O)Nc1cc(-c2nn(C)c(=O)c3ccccc23)ccc1N1CCOCC1`, for which the result was inactive.

For the compound `C[C@@H]1CCCCO[C@H](CN(C)C(=O)C2CCCCC2)[C@H](C)CN([C@H](C)CO)C(=O)c2cc(NS(=O)(=O)c3ccccc3)ccc2O1`, the result was inactive.

Regarding `COc1ccc(CC(=O)Nc2ccc(-c3cn4ccccc4n3)cc2)cc1`, the outcome was inactive.

For the origin of these results see PubChem BioAssay AID624405 (Broad Institute, 2012).
